Compound activity as filed in PubChem.
Hits are enriched below; roughly 2.8% of the tested compounds scored in any of these assays.
p-CIP stab down – compounds decreasing mouse p/CIP protein stability. F442A p/CIP-EGFP cells, EGFP fluorescence, 16 h. decrease of EGFP signal, % at 10 µM. 290,000 tested, 0.01% active. AID 1984;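 active = EGFP signal decrease of at least 30% at 10 µM or well 3 SD below plate mean, unless failing retest; inactive = the rest, including hits failing retest or dose response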
Platelet DG rel – modulates dense granule release in human platelets; human platelet-rich plasma, SFLLRN dense granule ATP release, luminescence; AID 1663; 300,000 tested, 0.22% active; inhibition, %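 (compounds screened at 7.5 µM in platelet-rich plasma)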;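 active = mean replicate score, as percent of positive control, at or above 50; inconclusive = mean below 50 but at least one replicate at or above 50; inactive = mean and every replicate below 50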
HIF activator – HIF pathway transcriptional activation | 300,000 tested, 0.32% active | U2OS HRE-luciferase reporter, luminescence; normalized: DMSO 0%, desferrioxamine 100% | AID 1910 | activation, % at 7.5 µM (by protocol);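 active = mean activation of at least 10% of the iron chelator positive control signal, with at least half of replicates also reaching 10%; inconclusive = mean and replicate majority disagree about reaching 10%; inactive = mean and most replicates under 10%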
AHR act – human AHR activation | AID 2796 | AHR-responsive luciferase reporter cells, luminescence | 320,000 tested, 2.5% active | activation, % at 5 µM; in the data active = activation above about 47%
PolyA inh – inhibitors of polyadenylation in S. cerevisiae | activity score, % at 12 µM | 300,000 tested, 0.02% active | S. cerevisiae SKY197-pL101 polyadenylation reporter, beta-gal luminescence; efflux-impaired pdr1/pdr3 knockout yeast; score 100 = 6 SD above DMSO;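 active = lowest replicate activity score at least 50, where 100 means six control SD above control mean; inconclusive = lowest score under 50 but half or more replicates reach 50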;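 also: yeast exposed to compound for 9 h at 30 °C; higher score means more reporter readthrough which indicates perturbed polyadenylation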
AHR act confirm – confirmation of human aryl hydrocarbon receptor activators; human cells, AHR-responsive luciferase reporter, luminescence; activation, % at 9 µM; 2,300 tested, 87% active; shares compounds with AHR act; AID 2845; in the data active = activation above about 49%;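 also: HepG2 hepatoma cells carrying a DRE-driven firefly luciferase reporter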
PXR act counter – PXR activation, counter-screen for AHR activators; shares compounds with AHR act; activation, % at 11.6 µM; AID 434939; cell-based PXR reporter, luciferase luminescence; 2,300 tested, 88% active; in the data active = activation above about 11%;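 also: human hepatoma DPX-2 cells expressing full-length human PXR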
A number is an active result; n = inactive; u = inconclusive; x = not tested or not shown.

SMILES | p-CIP stab down | Platelet DG rel | HIF activator | AHR act | PolyA inh | AHR act confirm | PXR act counter
O=C(CNC(c1ccccc1)c1ccccc1)Nc1ccccc1-c1ccccc1 | n | n | n | n | n | x | x
CNC(=O)C1CC(=O)N(CCCc2ccccc2)C(=Nc2ccccc2)S1 (stereo unspecified) | n | n | n | n | n | x | x
CCCNC(=O)C(Cc1ccc(I)cc1)NC(=O)c1ccc(C#N)cc1 (stereo unspecified) | x | x | x | n | x | x | x
Cc1c(NS(=O)(=O)c2ccc(Cl)c(C(=O)OC(C)C(=O)NCc3ccco3)c2)c(=O)n(-c2ccccc2)n1C (stereo unspecified) | n | n | n | n | n | x | x
Nc1nc(-c2ccccc2)c(N=Nc2ccc(Cl)cc2)s1 | n | n | n | 120 | n | 88 | 14
N#CC1=C(N)Nc2nc3ccccc3n2C1c1ccc(F)cc1 (stereo unspecified) | n | n | n | 94 | n | 80 | 62
CN1CCN(S(=O)(=O)c2ccc(Br)c3ccccc23)CC1 | n | n | n | n | n | x | x
Cc1ccc(OCC(=O)NCc2cccs2)c([N+](=O)[O-])n1 | n | n | n | 105 | n | n | 12
N#CCC(=O)Nc1ccc(C(=O)NCc2cccc(Cl)c2)cc1 | n | n | n | n | n | x | x
CC1CCN(C(=O)C(C)c2ccc([N+](=O)[O-])cc2)CC1 (stereo unspecified) | n | n | n | n | n | x | x
CC(=O)Nc1ccc(-c2cc(C(=O)O)c3ccc(C)cc3n2)cc1 | n | n | n | n | n | x | x
O=c1cc(-c2ccccc2)[nH]c2cc(Cl)ccc12 | n | n | n | 96.1 | n | 64.5 | 22.6
COC(=O)c1c(N2C(=O)CC(Sc3ccccc3C(=O)O)C2=O)sc2c1CCCC2 (stereo unspecified) | n | n | n | n | n | x | x
O=c1[nH]c2ccccc2c2nc3ccccn3c12 | n | n | n | 91.3 | u | 117.1 | 18.9
COc1ccc(OCCCC(=O)OC(C)C(=O)Nc2ccc(S(N)(=O)=O)cc2)cc1 (stereo unspecified) | x | n | n | n | n | x | x
O=C(Oc1ccc(-c2nnco2)cc1)C1CCN(C(=O)c2ccc(F)cc2)CC1 | n | n | n | n | n | x | x
Nc1nc(C23CC4CC(CC(C4)C2)C3)[nH]c(=O)n1 | n | n | n | n | n | x | x
CNC(=O)c1[nH]cnc1C(=O)Nc1ccc(Cl)cc1 | n | n | n | 121 | n | 172 | 35
Cc1ccc2cc(CCNC(=O)c3ccc(Br)o3)c(=O)[nH]c2c1 | n | n | n | n | n | x | x
N/C(=N\S(=O)(=O)c1cccs1)c1ccccc1 | n | n | n | n | n | x | x
O=C(Nc1cccc(-c2nc3cc(Cl)ccc3o2)c1)C1CCCO1 (stereo unspecified) | n | n | n | 118.3 | n | 126.0 | x
O=C(Nc1ccc(F)cc1)c1ccc2ncsc2c1 | n | n | n | n | n | x | x
COc1ccc(NC(=O)c2ccco2)cc1NC(=O)c1ccc(C)cc1 | n | n | n | 92.5 | n | 105.9 | 13.1
Nn1c(SCc2ccc(F)cc2)nnc1-c1cccnc1 | n | n | n | n | n | x | x
CCCCCC(=O)Nc1nc(C)c(-c2csc(Nc3cc(OC)ccc3OC)n2)s1 | n | n | n | 84.3 | n | 82.0 | 72.6
SMILES | p-CIP stab down | Platelet DG rel | HIF activator | AHR act | PolyA inh | AHR act confirm | PXR act counter
Clc1cccc(Nc2nc(-c3ccncc3)cs2)c1 | n | n | n | 98 | n | 96 | 11
N/C(=N\OC(=O)c1csnn1)c1ccc(C(F)(F)F)cc1 | n | n | n | n | n | x | x
COc1ccccc1C(=O)Nc1ccc(-c2nnn(CC(=O)NCc3ccco3)n2)cc1 | n | n | n | 130 | n | 135 | 29
c1ccc2c(-c3nc(-c4ccncc4)no3)cccc2c1 | n | n | n | 99.3 | n | 114.0 | 14.8
O=C(Cn1c(O)c(/C=C2\C=Nc3ccccc32)sc1=O)N1CCOCC1 | n | n | n | n | n | x | x
Cc1ccc2[nH]c3c(NCCCN4CCCC4=O)ncnc3c2c1 | n | n | n | 85.8 | n | 84.4 | 161.5
CN(C)/C=N/c1nc(-c2ccc3c(c2)OCO3)cs1 | n | n | n | 81 | n | 69 | 28
CCc1nc2ccccc2c(C(=O)OCc2nc3ccccc3c(=O)[nH]2)c1C | x | x | x | 118 | x | 86 | 54
